# Sampled rows, rich in hits. Any-hit rate of the full collection: about 19%.
# HT1080NT lethal = kills 2HG-producing HT-1080-NT fibrosarcoma cells. HT-1080-NT fibrosarcoma viability, CellTiter-Glo ATP luminescence, 48 h. 1.6% of 360,000 active. AID 686970. Potency, µM (doses to about 46.1 µM), for the others: at the highest dose activity, negative = less viability, hits mostly cytotoxic;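 also: NT is the 2HG producing partner of a matched IDH1 knockdown line; potency is read from the fitted curve at half-maximal effect; 0% = DMSO-treated cells and -100% = media-only wells without cells; nearly all actives have a fitted effect of over 55% in size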
#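 750 cells/well, RPMI + 5% FBS; 2 h settle, compound pin-transfer, 48 h at 37 degrees C. CellTiter-Glo 10 min RT, luminescence. Normalized to DMSO and media-only wells.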
# DT40 TDP1 CPT = DT40-hTDP1 cell growth loss with CPT. AID 686979. 12% of 420,000 active. chicken DT40 Tdp1-/-;hTDP1 cells + 20 nM CPT, ATP luminescence, 48 h. Potency, µM (titrated, usually from 46.2 µM), for inactives: top-dose activity change, negative = growth inhibition, usual class: inhibitors; also: potency is read from the fitted curve at half-maximal effect; nearly all actives have a fitted effect of over 55% in size
#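 Chicken DT40 Tdp1-/- cells complemented with human TDP1, 400 cells/well, exposed to compounds plus 20 nM camptothecin for at least 48 h at 37 C; viability read as ATP content by CellTiter-Glo luminescence.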
# IL-1B inflam inh = inhibitors of inflammasome signaling (IL-1 beta secretion); THP-1 LPS/ATP IL-1B secretion, AlphaLISA, 16 h; hits give low values; activity change, % at 57.5 µM; 4.7% of 360,000 active; AID 743279; in the data active = activity change below about -50%; inconclusive = mostly about -30% to -49%
#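 Secreted IL-1B measured by AlphaLISA bead assay after 16 h compound exposure of THP-1 cells; compounds (final up to 57.5 uM) added 1 h before LPS (250 ng/mL) and ATP (1.25 mM) stimulation; lower signal means less secretion.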
# DT40 TDP1 no CPT = qHTS for Inhibitors of human tyrosyl-DNA phosphodiesterase 1 (TDP1): qHTS in cells in absence of CPT | DT40 Tdp1-/- hTDP1 cells, no CPT, ATP luminescence, 48 h | Potency, µM (top dose mostly 46.2 µM), inactives show top-dose activity change, negative = growth inhibition, hits mostly inhibitors | 15% of 420,000 active; also: potency is read from the fitted curve at half-maximal effect; nearly all actives have a fitted effect of over 55% in size
#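 Seeded 400 DT40-hTDP1 cells/well (vehicle DMSO, no 20 nM CPT); pinned compounds; ≥48 hr at 37 °C; CellTiter-Glo luminescence as viability measure.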
# HT1080 IDH1KD tx = kills HT-1080 cells with IDH1 knockdown | HT-1080 IDH1 knockdown viability, ATP luminescence, 48 h | Potency, µM (doses to about 46.1 µM), for inactives: at the highest dose activity, negative = toxicity, most hits filed as cytotoxic | 2% of 360,000 active;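 also: potency is read from the fitted curve at half-maximal effect; 0% = DMSO wells and -100% = cell-free medium wells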
#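 Cytotoxicity counter-line: IDH1KD HT-1080, 48 h, CellTiter-Glo. Curves classed by r2, magnitude and activity.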
# Starred values were filed as active, the others as inactive; ? = inconclusive; / = not tested or not shown; [ ] = remark or other dose. Unless noted, calls follow the shape of the dose curve; as a rule, active = well fitted curve in the direction sought with a large enough effect; inconclusive = small, poorly fitted or top-dose-only effect, or another doubt; inactive = no such curve, though single readings can be large; an effect the other way counts as inactive or inconclusive. Unless noted, % is scaled to controls: 0 for no effect and ±100 for the full control effect.
SMILES,HT1080NT lethal,DT40 TDP1 CPT,IL-1B inflam inh,DT40 TDP1 no CPT,HT1080 IDH1KD tx
Cc1ccc(-c2csc3ncnc(N4CCc5ccccc5C4)c23)cc1,-8.9%,?,35.8,20.6µM*,-25.0%
CCc1nc2ccc(C(=O)N3CCN(S(=O)(=O)CC)CC3)cn2c1N(CCC(C)C)CCN(C)C,-0.1%,0.0%,-22.3,-4.8%,8.8%
CN1CCCC(OC(=O)c2ccc(C#N)cc2)C1 (stereo unspecified),0.2%,3.6%,0.5,8.4%,-6.9%
CCCCCCCCCCCCN1[C@@H](CC(=O)O)c2cc(F)ccc2S1(=O)=O,-0.7%,?,52.2,2.6%,-11.2%
COCCNC(=O)CN(CCc1ccccc1)S(=O)(=O)c1ccc(Br)cc1,0.6%,-8.9%,16.9,-16.0%,0.4%
CCN(CC)S(=O)(=O)c1ccc(N2CCCC2)c(NS(=O)(=O)c2ccc(F)cc2)c1,-0.6%,?,-1.1,14.6µM*,-7.3%
COc1ccccc1N1CCN(C(=O)c2sc3nc4n(c(=O)c3c2C)CCC4)CC1,18.2%,1.4%,-2.9,7.0%,0.0%
Cc1ccc(CC(=O)N/N=C/c2ccc3c(c2)OCO3)cc1,-16.2%,4.4%,21.2,-17.9%,-10.9%
O=c1cc(CN2CCN(S(=O)(=O)c3cccc(Cl)c3)CC2)c2ccc(O)cc2o1,?,?,0.8,18.4µM*,?
NC(=O)c1ccsc1NC(=O)COC(=O)Cc1cccc2ccccc12,-20.0%,9.2µM*,2.7,10.3µM*,-19.6%
COc1cc(/C=C2/SC(=S)N(Cc3ccccc3)C2=O)ccc1OCC(=O)O,-4.2%,0.7%,5.8,2.7%,-24.7%
CCOC(=O)c1cc2c(=O)n3ccccc3nc2n(C)c1=NC(=O)c1c(-c2ccccc2Cl)noc1C,/,-14.4%,/,-2.6%,/
COc1ccc(S(=O)(=O)N2CCOCC2)cc1NC(=O)CSc1nnc2c(n1)[nH]c1ccccc12,-19.5%,?,-8.6,?,-11.5%
Cn1c(NCCN2CCCC2)nc2cc(-c3ccccc3)sc2c1=O,?,?,-26.7,?,13µM*
CN(Cc1cn(Cc2cccc(C(F)(F)F)c2)nn1)C1CN(Cc2cn(Cc3cccc(C(F)(F)F)c3)nn2)S(=O)(=O)C1 (stereo unspecified),-17.2%,13µM*,?,13µM*,-5.7%
O=C(CSCc1c(F)cccc1F)Nc1ccccc1,16.8%,-19.6%,-0.3,-22.4%,25.5%
CCOc1ccc(NC(=O)c2ccc3c(c2)CCN3S(=O)(=O)c2ccc(Cl)cc2)cc1,/,-23.4%,/,?,/
O=C(Nc1ccccc1)c1cc(S(=O)(=O)NCc2ccncc2)ccc1Cl,-30.0%,9.2µM*,2.7,8.2µM*,-18.2%
Cc1ccoc1C(=O)N1CCCC(CCC(=O)N2CCN(c3ccccn3)CC2)C1 (stereo unspecified),4.7%,?,-23.3,23.1µM*,?
O=C(NCCO)c1nc(C(=O)c2ccc(Cl)cc2)c2ccccc2n1,2.3%,0.1%,1.8,-10.6%,5.0%
CC1CCCN(CC(O)COC(c2ccccc2)c2ccccc2)C1 (stereo unspecified),-26.0%,-5.5%,?,-25.9%,-18.7%
CCS(=O)(=O)c1ccc(O)c(NC(=O)c2ccc(S(=O)(=O)N3CCCCCC3)cc2)c1,-5.5%,-6.6%,9.9,-3.2%,-16.5%
Cc1ccc(C(=O)Nc2ccc3c(c2)OCO3)o1,-6.0%,14.6µM*,21.5,16.4µM*,-14.6%
CCN(CC)c1ccc(NC(=O)CCc2c(C)nc3ncnn3c2C)c(C)c1,/,-1.1%,/,?,/
Cc1ccc(-n2ncc(C(=O)NCc3ccc4c(c3)OCO4)c2C2CCN(C(=O)OC(C)(C)C)CC2)cc1C,/,23.1µM*,/,?,/
SMILES,HT1080NT lethal,DT40 TDP1 CPT,IL-1B inflam inh,DT40 TDP1 no CPT,HT1080 IDH1KD tx
CCOC(=O)c1cc2c(=O)n3ccccc3nc2n(CC2CCCO2)c1=NC(C)=O (stereo unspecified),-7.3%,-4.4%,-13.4,-24.3%,-4.1%
CCCCc1c(O)nc(SCC(=O)c2ccccc2)[nH]c1=O,-19.8%,?,18.0,?,?
CCC(O)c1c(-c2ccccc2)nn(C)c1Cl (stereo unspecified),4.7%,?,77.9,14.6µM*,-0.2%
Cc1ccc(NC(=O)N2CCN(Cc3nc4ccc(C)cc4o3)CC2)cc1,/,-24.5%,/,-29.1%,/
CC(C)(C)C1CCC(OC(=O)C[N+]2(C)CCCC2)CC1 (stereo unspecified),0.2%,4.11µM*,8.3,5.17µM*,-4.9%
COc1cccc(CNC(=O)CCC2CCCN(Cc3cc4ccccc4o3)C2)c1 (stereo unspecified),-18.9%,18.4µM*,-60.0*,25.9µM*,-20.2%
CCCCNC(=O)Cn1c(=O)cc(C)c2c(C)nn(-c3ccc(CC)cc3)c21,/,-16.5%,/,-18.3%,/
Cc1ncc(CO)c2c1Oc1nc(-c3ccc(Cl)cc3)nc(SCC(=O)N3CCCCC3)c1C2,/,?,/,16.4µM*,/
CSc1ncnc2c1ncn2CCCN1CCN(Cc2cccc3ccccc23)CC1,-3.3%,?,?,23.1µM*,-9.9%
O=C(Cn1nc(C(=O)O)c2ccccc2c1=O)Nc1ccccc1C(F)(F)F,-11.3%,-3.1%,-4.5,-17.4%,-5.0%
CCC(C(=O)NCCC1=CCCCC1)n1nc(C)c2c(C)n(-c3ccccc3)nc2c1=O (stereo unspecified),-1.1%,?,-0.1,25.9µM*,-2.5%
COC(=O)C1(C(=O)OC)C[C@H](c2ccc(OC)cc2)N(Cc2ccccc2OC)[C@@H]1c1ccc(OC)cc1,-8.0%,?,?,20.6µM*,-8.2%
Cn1c(CCNC(=O)c2cc(COc3ccc(F)c(F)c3)on2)nc2ccccc21,-1.5%,?,-9.3,?,-10.8%
Cc1ccc(NC(=O)CN(C)Cc2cccs2)cc1Cl,14.4%,?,-16.8,20.6µM*,18.5%
c1ccn2cc(-c3ccc4c(c3)OCO4)cc2c1,8.3%,16.4µM*,0.0,?,-1.0%
CCc1nnc(NC(=O)CCC(=O)NC2CCCCCC2)s1,-4.1%,2.8%,5.8,33.5%,-3.6%
Cc1nnc(N2CCC(C(=O)NCCC(C)C)CC2)c2nn(-c3ccc(Cl)cc3)c(C)c12,/,?,/,20.6µM*,/

# Compound activity deposited in PubChem BioAssay by National Center for Advancing Translational Sciences (NCATS).
